Most compounds without a hit are left out; they make up all but 13% or so of the library.
USP8 block: inhibitors of human USP8 deubiquitinase | purified USP8, Ub-rhodamine cleavage fluorescence, 30 min | inhibition, % at 20 µM | Ubiquitin carboxyl-terminal hydrolase 8 (Homo sapiens), P40818 | 47,000 compounds, 4.2% hits
USP17 inh: inhibitors of human USP17 deubiquitinase. purified USP17, Ub-rhodamine cleavage fluorescence, 3 h. 47,000 compounds, 6.5% hits. inhibition, % at 50 µM. Ubiquitin carboxyl-terminal hydrolase 17-like protein 5 (Homo sapiens), A8MUK1
Target sequence (A8MUK1 whole entry, looked up): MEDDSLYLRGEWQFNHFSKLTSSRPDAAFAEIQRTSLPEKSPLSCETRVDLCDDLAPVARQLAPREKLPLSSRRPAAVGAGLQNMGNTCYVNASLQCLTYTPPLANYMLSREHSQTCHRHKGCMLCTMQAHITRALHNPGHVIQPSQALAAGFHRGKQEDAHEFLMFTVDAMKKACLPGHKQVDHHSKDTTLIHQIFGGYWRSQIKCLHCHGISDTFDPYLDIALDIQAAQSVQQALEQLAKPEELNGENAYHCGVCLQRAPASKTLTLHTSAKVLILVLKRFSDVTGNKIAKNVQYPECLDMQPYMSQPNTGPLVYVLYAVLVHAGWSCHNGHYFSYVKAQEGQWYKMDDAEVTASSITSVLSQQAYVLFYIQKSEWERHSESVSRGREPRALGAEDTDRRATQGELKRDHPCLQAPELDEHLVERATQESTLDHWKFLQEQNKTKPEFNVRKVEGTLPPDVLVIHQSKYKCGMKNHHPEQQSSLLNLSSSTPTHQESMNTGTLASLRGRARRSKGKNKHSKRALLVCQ
USP28 inh: inhibitors of human USP28 deubiquitinase; purified USP28, Ub-rhodamine cleavage fluorescence, 30 min; inhibition, % at 25 µM; 47,000 compounds, 3% hits
USP30 block: inhibitors of human USP30 deubiquitinase. purified USP30, Ub-rhodamine cleavage fluorescence. Ubiquitin carboxyl-terminal hydrolase 30 (Homo sapiens), Q70CQ3. inhibition, % at 25 µM. 47,000 compounds, 5.3% hits
The depositor's hits bear a star; . = no result given. Rule as the data show it: active = inhibition above about 30%; inactive = the rest.

SMILES | USP8 block | USP17 inh | USP28 inh | USP30 block
CCOc1ccc(-c2nc(C#N)c(N3CCN(C(=O)c4ccccc4C)CC3)o2)cc1 | 0 | 52* | 12 | 24
c1ccc(CN(Cc2ccccc2)c2c3c(nc4ncnn24)CCC3)cc1 | 2 | 13 | 23 | 39*
Cc1ccccc1NC(=O)CNc1nc(Nc2ccccc2)nc(Nc2ccccc2)n1 | 34* | 65* | -4 | -3
CC1(C)C=Cc2cc(O)ccc2O1 | 6 | 40* | -3 | -8
COc1ccc(CCN2Cc3cc4cc(C)ccc4nc3OC2=O)cc1 | 5 | 14 | 0 | -6
Cc1cc(=O)n2[nH]c(CNc3cccc(C(F)(F)F)c3)nc2n1 | 6 | 16 | 10 | 31*
COc1ccc(CCN2COc3c(cc(Cl)c4cccnc34)C2)cc1OC | 97* | 93* | 30 | 49*
Cc1cccc(-c2noc(Cn3c(=O)[nH]c4cc5c(cc4c3=O)OCO5)n2)c1 | 55* | 16 | 8 | -85
Cc1cc(C)n(-c2nnc(NCCc3ccccc3)nn2)n1 | -2 | 11 | 8 | 15
COc1ccc(C2CCCCCN2C(=O)c2ccnc(C)n2)cc1 (configuration not stated) | 11 | 5 | -5 | 8
O=c1[nH]c2c(cc1CNCc1cccnc1)c(-c1cccc(F)c1)nn2-c1ccccc1 | 68* | -43 | -50 | -127
Cc1ccc2c(c1)[nH]c1c(=O)n(Cc3cccnc3)cnc12 | 22 | 31* | 20 | 24
CCc1nc(-c2cccc(NC(=O)C3CC(=O)N(c4ccc(C)c(C)c4)C3)c2)no1 (configuration not stated) | 39* | 60* | 27 | 60*
Cc1nc(Nc2ncc(C)s2)cc(C2CN(C(=O)Cc3ccccc3)CCO2)n1 (configuration not stated) | -15 | 38* | 26 | 55*
Cc1ccc(OCC(=O)Nc2cccc3ncccc23)cc1 | 5 | 9 | 7 | 22
Cc1nn(C)cc1C(C(=O)NC1CCCCC1)N(C(=O)CN1C(=O)c2ccccc2S1(=O)=O)c1ccc2c(c1)OCO2 (configuration not stated) | 16 | 56* | . | .
O=C(O)C(Cc1c[nH]c(=O)s1)c1ccc([N+](=O)[O-])cc1 (configuration not stated) | -99 | -12 | 1 | 15
COc1cc(NC(=O)CC(c2ccccc2C)n2cccc2)cc(OC)c1 (configuration not stated) | -2 | 12 | 10 | -7
Cc1ccc(NC(=O)N2CC(c3nc(-c4cccnc4)no3)C2)cc1C | -50 | -10 | -3 | 2
Cn1c(SCC(=O)Nc2ccc(Cl)cc2)nnc1-c1cnccn1 | 6 | 9 | 0 | 0
Cn1c(O)c(C2c3ccccc3Oc3c2c(=O)n(C)c(=O)n3C)c(=O)n(C)c1=O (configuration not stated) | -185 | -32 | -22 | -104
COc1ccc(-n2ncc(C(=O)N3CCN(c4cc(C)ccc4C)CC3)c2C2CCNCC2)cc1 | -95 | -18 | 11 | 30*
COc1ccc(-c2c(C)c(C(=O)c3ccco3)n3ccc4cc(OC)c(OC)cc4c23)cc1OC | 68* | 21 | -28 | -103
O=C(NCCc1csc(-c2cccnc2)n1)c1ccc(C(F)(F)F)cc1 | -6 | -9 | 3 | -1
O=C(CCc1ccc(F)cc1)N1CCOC(CCc2cc(=O)[nH]cn2)C1 (configuration not stated) | 4 | -4 | -1 | 2
SMILES | USP8 block | USP17 inh | USP28 inh | USP30 block
Cc1ccc(NC(=O)c2ccc(Cn3cccn3)cc2)c(Br)c1 | -1 | -2 | 0 | -15
CC1=CC[C@@H]2C(C)(C)[C@H](O)CC[C@@]2(C)[C@@H]1COC(C(=O)O)C(CC(=O)O)C(=O)O (some centres not stated) | 3 | -26 | -10 | -11
Cc1noc(C)c1CN1C[C@H](Oc2ncccc2F)[C@H]2OCCC[C@H]21 | -162 | -26 | -13 | -11
COc1ccccc1NC(=O)NC1CCN(c2ccc(F)cc2)C1=O (configuration not stated) | -7 | 8 | 0 | -39
Cc1ocnc1C(=O)N[C@@H]1C[C@@H](Oc2ccccc2)[C@H](O)[C@H]1N(C)C | 7 | 2 | -1 | 3
O=C1NCC2(C/C=C/CCOc3ccccc31)CCN(C(=O)c1ccnc(N3CCCC3)c1)CC2 | 7 | 95* | 72* | 88*
O=[N+]([O-])c1ccc(NCc2ccc(-c3cccs3)s2)nc1 | -16 | 16 | 65* | -15
Cc1ccc2c(c1)C(c1ccc(F)cc1)N(C(=O)COc1ccc3ccccc3c1)CC(=O)N2 (configuration not stated) | -4 | -10 | -11 | -21
O=C1C=C(O)c2c(O)cccc2C1=O | 79* | 92* | 51* | -28
O=C(COc1ccc(Cl)cc1Cl)Nc1ccccc1-c1nc2ccccc2[nH]1 | 27 | 84* | 10 | 10
COc1ccc(C(=O)CSc2nc(-c3ccco3)nc3c2c(=O)n(C)c(=O)n3C)cc1 | 2 | -4 | 0 | -12
COc1cc(NC(=O)c2ccco2)c(OC)cc1NC(=O)CN1CCCCC1 | 1 | 5 | 4 | -31
O=C(Nc1ccccc1)N1CCCC2(CCCN2Cc2ccccc2F)C1 (configuration not stated) | 9 | 3 | -1 | 32*
CC(=O)c1ccc(NC(=O)CSc2cn(CC(=O)N3CCCC3)c3ccccc23)cc1 | -10 | 9 | 23 | 16
Cn1c(=O)c2c(nc(CN3CCc4ccccc4C3)n2CC(=O)c2ccccc2)n(C)c1=O | 36* | 0 | -11 | -66
CCCc1cc(C2CCCN2C(=O)c2cc(-c3ccco3)on2)no1 (configuration not stated) | -10 | 47* | 4 | -36
O=C(OCc1c(F)cccc1Cl)c1c2c(nc3ccccc13)CCC2 | 28 | 44* | 34* | 25
O=C(c1nnn(-c2ccc(Cl)cc2)c1-c1cccnc1)N1CCc2ccccc2C1 | 6 | . | 8 | 17
O=C(Nc1ccc(N2CCOCC2)cc1)c1ccc(-c2ccc(N3CCCC3)nn2)cc1 | 23 | 51* | 7 | -20
Cc1ccnc(-n2c(C)c(C)c3c(=N)n(CCO)cnc32)c1 | -53 | -20 | -15 | -66
COc1cccc(-c2ccnc3[nH]c(=O)[nH]c(=O)c23)c1 | 1 | 74* | 18 | 63*
CC(C)N1CC[C@@H]2[C@H]1C(=O)NC[C@H](CCC(=O)N1CCCC1)N2C | 12 | -56 | 34* | 21
